Most compounds without a hit are left out; they make up all but 3.2% or so of the library.
Mtb betalactam: beta-lactam sensitization of Mtb H37Rv, H37Rv; M. tuberculosis H37Rv growth with meropenem, percent inhibition; inhibition, % at 25 µM; actives 0.27% (n = 330,000); call rule not given here;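 also: growth measured after seven days incubation then overnight dye step; 0% = bacteria only wells and 100% = bacteria with antibiotic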
Rv3671c inh: Rv3671c serine protease inhibitors, primary screen, biochemical, fluorescence polarization, M. tuberculosis H37Rv | actives 0.048% (n = 320,000) | P9WHR9 | AID 2606, 2010 | inhibition, % at 5.96 µM; in the data active = inhibition above about 38%;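 also: extracellular domain of Rv3671c used as enzyme; 0% = enzyme with DMSO and 100% = no enzyme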
GDH-TPI counter: GDH-TPI coupling enzyme inhibitors, primary screen, artefact control for M. tuberculosis FBA inhibitor project, biochemical, absorbance, full deck; GDH-TPI coupled enzyme counterscreen, NADH absorbance; inhibition, % at 4.8 µM; actives 1.2% (n = 360,000); in the data active = inhibition above about 30%;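 also: 0% = DMSO wells and 100% = wells lacking the enzyme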
Mtb FBA inh: Mtb FBA enzyme inhibitors, primary screen, biochemical, fluorescence, strain H37Rv; purified M. tuberculosis FBA, fluorescence read-out; inhibition, % at 1 µM; actives 2.3% (n = 360,000); Fructose-bisphosphate aldolase (Mycobacterium tuberculosis (strain ATCC 25618 / H37Rv)), …; AID 588726, 2011; in the data active = inhibition above about 27%;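 also: 0% = vehicle and 100% = reference inhibitor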
Target sequence (P9WQA3 whole entry, looked up): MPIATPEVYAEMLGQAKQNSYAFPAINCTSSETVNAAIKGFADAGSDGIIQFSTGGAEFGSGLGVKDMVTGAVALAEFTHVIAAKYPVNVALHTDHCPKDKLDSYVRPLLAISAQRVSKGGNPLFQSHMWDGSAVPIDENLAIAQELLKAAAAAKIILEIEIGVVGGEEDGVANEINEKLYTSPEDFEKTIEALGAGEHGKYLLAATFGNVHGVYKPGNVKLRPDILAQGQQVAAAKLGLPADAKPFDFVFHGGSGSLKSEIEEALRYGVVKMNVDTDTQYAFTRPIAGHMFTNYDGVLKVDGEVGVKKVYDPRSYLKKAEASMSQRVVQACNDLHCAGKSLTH
SSB-PriA inh: inhibitors of Klebsiella pneumoniae PriA binding to SSB C-terminal tail, primary screen, biochemical, AlphaScreen | PriA–SSB C-terminal tail interaction (Klebsiella pneumoniae) | AID 1272365, 2023 | inhibition, % at 33 µM | AlphaScreen SSBct-PriA binding, biotinylated peptide | actives 0.6% (n = 430,000); in the data active = inhibition mostly above about 37%, no sharp cut-off; inactive = mostly below about 20%;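 also: plate controls were negative control peptide for no effect and reference peptide for full effect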
Mtb UGM inh: M. tuberculosis UGM enzyme inhibitors, primary screen, biochemical, fluorescence polarization, single point; UDP-galactopyranose mutase (Mycobacterium tuberculosis (strain ATCC 25618 / H37Rv)), …; purified UGM, fluorescence polarization probe displacement; inhibition, % at 10 µM; actives 0.06% (n = 320,000); in the data active = inhibition above about 10%, passing the limit was not always enough
* marks the source's active call; other numbers are inactive results; i = inactive; ? = inconclusive; / = no result shown; + = active, no number; ! = a repeat was not active.

SMILES	Mtb betalactam	Rv3671c inh	GDH-TPI counter	Mtb FBA inh	SSB-PriA inh	Mtb UGM inh
COc1c(OC(C)=O)ccc(/C=C/c2ccc3ccccc3n2)c1[N+](=O)[O-]	40.8	-5.1	43.1*	-0.9	27.5	-0.7
C/C(=N/NC(=S)NCc1ccco1)c1cccc([N+](=O)[O-])c1	/	/	/	/	66.0*	/
Nc1ccc(-c2nc3c(ccc4ccccc43)[nH]2)cc1	-9.5	2.5	42.1*	+	26.2	-1.4
CCOc1ccc(/C=N/Nc2nc(=O)[nH]nc2C)cc1OC	2.8	-3.8	33.5*	-3.6	/	4.1
CCC1CCCC1=NNC(=O)c1ccccc1C (centres undefined)	/	/	/	/	-8.9	/
COc1nn(C)cc1C(=O)NCCc1ccc(S(N)(=O)=O)cc1	/	/	/	/	-4.0	/
O=C(COc1ccccc1F)NCCOc1ccc2nnc(-c3ccccc3)n2n1	/	/	/	/	-7.0	/
O=[N+]([O-])c1cccnc1Sc1ccccc1	/	/	/	/	82.5*	/
Cn1c(C(=O)NCCN2CCOCC2)cc2c(=O)n3ccccc3nc21	0.8	2.6	22.4	+	-1.1	0.2
O=C1CS/C(=N/N=C/c2cccs2)N1Cc1ccc(F)cc1	9.3	4.6	36.5*	-1.4	/	1.9
Cc1cc(=O)oc2c(C)c(OCC(=O)N3C[C@H]4C[C@@H](C3)c3cccc(=O)n3C4)ccc12	-7.0	1.6	4.9	4.3	/	-0.4
COc1cccc(-c2c3c([nH]c(=O)c2C#N)CCc2cc(OC)ccc2-3)c1	4.2	3.9	/	/	-16.5	0.7
COC(=O)c1sc2cc(C(F)(F)F)cnc2c1-c1ccccn1	0.4	-2.3	9.9	1.7	-4.6	-1.1
O=C(CSc1nc(-c2ccccc2)cs1)Nc1ccccc1[N+](=O)[O-]	-4.6	3.4	9.1	-1.7	48.4*	-1.4
Clc1ccc(CSc2nnc(-c3ccccn3)n2Cc2ccco2)c(Cl)c1	3.8	-4.8	-2.2	-6.0	49.1*	0.7
COc1cc(NC(=O)Nc2cnc(N(C)C)nc2)cc(OC)c1OC	/	/	/	/	-17.0	/
Cc1ccc(C(O)=C2C(=O)C(=O)N(c3ccccn3)C2c2ccc([N+](=O)[O-])cc2)cc1 (centres undefined)	/	/	/	/	3.9	/
O=C(O)C1(C(=O)O)CCOCC1	/	/	/	/	-11.0	/
CCCCn1nc2cc(C(=O)NCC34CC5CC(CC(C5)C3)C4)ccc2c1OCC	/	-7.4	10.0	21.2	-3.9	1.4
COCCCn1c(C(=O)NCCN2CCOCC2)cc2c(=O)n3ccccc3nc21	-0.8	-3.0	9.7	+	-1.6	1.2
Cc1c(CCC(=O)NC2CC2)c(=O)oc2c(C)c(O)ccc12	-3.4	0.5	20.6	+	-8.7	-1.3
COc1cnc(-c2ccccn2)nc1Oc1ccc(Cl)cc1	4.0	-8.3	13.6	-3.8	52.3*	-0.2
COC(=O)c1ccc(CSc2c(C)[nH]c3ccccc23)o1	/	/	/	/	14.0	/
CN(CCC#N)C(=O)COC(=O)C1c2ccccc2Oc2ccccc21	0.2	-0.4	-6.0	2.7	5.0	-1.3
CN(C(=O)/C=C/c1ccco1)c1ccccc1C(=O)O	-5.3	-3.0	32.1*	4.9	-3.3	-0.2
SMILES	Mtb betalactam	Rv3671c inh	GDH-TPI counter	Mtb FBA inh	SSB-PriA inh	Mtb UGM inh
O=C(Nc1nnc(-c2ccccc2)o1)C1CC(=O)N(c2ccccc2)C1 (centres undefined)	/	/	/	/	44.0*!	/
CCc1nccn1CC1CCN(C(=O)COc2ccc(F)cc2)CC1	/	/	/	/	0.0	/
COc1ccc2cc(C(=O)C3CCCN(C(=O)c4cncs4)C3)ccc2c1 (centres undefined)	?	-18.1	8.4	152.5*	-8.3	0.3
COc1ccccc1/C=C/C=N/NC(=O)c1cccs1	89.4	-8.5	45.2*	-0.3	i	1.1
COc1cccc(/C=N/n2c(-c3ccco3)nc3ccccc3c2=O)c1OC	0.4	-14.4	4.0	0.5	/	10.6*
CCN(Cc1ccccc1)S(=O)(=O)c1ccc(C(=O)N(CCCN(C)C)c2nc3cc(OC)ccc3s2)cc1	6.8	0.8	7.2	-2.6	51.0*!	1.0
Cc1ccc(CN=c2c([N+](=O)[O-])nn(-c3cccc(C)c3)n2O)cc1	95.4	-6.7	20.8	-0.7	16.3	-1.3
O=C(Oc1c(CN2CCOCC2)cc(Cl)c2cccnc12)c1cccc([N+](=O)[O-])c1	/	/	/	/	105.0*	/
O=C(NCCO)c1cc2c([nH]c3ccccc32)c(-c2ccccc2)n1	2.0	-5.9	18.0	24.0	-0.2	-1.9
CC(N)C1CC2CCC1C2 (centres undefined)	/	/	/	/	-7.0	/
CCC(C)n1c(O)c(C=NNc2ccccc2)c(=O)[nH]c1=S (centres undefined)	/	/	/	/	11.6	/
CN(C)CCN(C(=O)c1ccc2ccccc2c1)c1nc2ccc(F)cc2s1	4.5	-5.8	6.6	1.5	44.0*!	2.0
O=C(NCCc1ccccc1)c1ccccc1NS(=O)(=O)N1CCCC1	2.1	-3.6	-6.5	26.8	-4.3	-1.1
COc1ccc(NC(=O)Cc2csc(NC(=O)Nc3ccccc3)n2)cc1Cl	/	/	/	/	27.0	/
N#Cc1nc(-c2cccs2)oc1NCCCN1CCOCC1	3.6	-2.1	14.7	+	-14.3	-0.3
O=C(O)c1cc2nc(-c3ccccc3)cc(C(F)(F)F)n2n1	-7.6	4.7	10.4	3.5	-15.9	2.5
CCOP(=O)(c1ccccc1)c1nc(-c2ccccc2Cl)oc1N1CCCCC1 (centres undefined)	-5.6	4.7	15.6	7.3	2.9	0.6
Cc1csc(=O)n1CC(=O)Nc1nc(-c2ccccn2)cs1	/	/	/	/	107.0*	/
CC1(C)CC(=O)c2sc(NC(=O)CN3CCCCC3)nc2C1	-13.2	-3.6	34.4*	0.7	-4.0	3.1
CCOC(=O)c1ccc(NC(=O)CSc2nc3ccccc3c(=O)n2C[C@H]2COc3ccccc3O2)cc1	/	/	/	/	-6.0	/
Nc1c2ccccc2nc(=O)n1Cc1cccnc1	/	/	/	/	-2.0	/
Cc1c(C)c([N+](=O)[O-])c(C)c(C)c1N	/	/	-6.0	-5.4	-6.0	/
CCCCn1c(-c2ccccc2)nc2c(=O)n(C)c(=O)[nH]c21	-9.9	4.6	5.0	195.5*	-10.3	-1.1
CCOC(=O)c1ccccc1NC(=O)CSc1nc2c(oc3ccccc32)c(=O)n1Cc1ccco1	/	/	/	/	-2.0	/
CCc1nnc(-c2cccc(OCC(=O)NC)c2)o1	/	/	/	/	1.0	/
SMILES	Mtb betalactam	Rv3671c inh	GDH-TPI counter	Mtb FBA inh	SSB-PriA inh	Mtb UGM inh
O=C(NCCN1CCOCC1)c1cc(-c2ccccc2Cl)nc2ccccc12	-2.3	-12.9	5.6	-0.7	-3.3	-1.3
Cn1cc(C(=O)N/N=C/C(Br)=C/c2ccccc2)ccc1=O	25.1	-6.6	43.6*	1.7	/	0.5
Cc1ccc(C(=O)N(CC(=O)NC2CCCC2)c2ccccc2C)s1	-2.9	-4.0	-1.9	3.5	-8.8	-3.6
Cc1cccc(-c2nc(CSc3nc4c(c(=O)[nH]3)CCC4)c(C)o2)c1	-6.2	0.2	6.6	3.0	96.5*	0.6
CC(OC(=O)c1nccnc1N)C(=O)Nc1ccc(S(=O)(=O)N2CCCC2)cc1 (centres undefined)	-9.1	-1.0	7.8	142.2*	-15.4	/
COc1ccc(-c2cc(-c3ccccc3)n3ncnc3n2)cc1	96.4	3.1	32.8*	170.1*	-13.7	3.0
Cc1onc(-c2ccccc2)c1C(=O)NN=C(N)COc1ccc(Cl)cc1	/	/	/	/	0.5	/
